Experimental data: PubChem BioAssay
Activity calls are given as the source filed them.

Assays:
[1] = tested on: PRMT1 (protein arginine N-methyltransferase 1); experiment: small molecules binding arginine methyltransferase PRMT1 – biochemical, small-molecule microarray, 635 nm fluorescence, primary screen (AID 1088); conditions: higher = more signal;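 note: binding of Prmt1 protein to compounds spotted on small-molecule microarray slides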
[2] = growth effects on S. cerevisiae YJM789 – YJM789 clinical isolate, OD600, 24 h, basal, primary screen (AID 1089); conditions: higher = more signal, called active from +8 up or from −8 down;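 note: growth of clinical yeast isolate S. cerevisiae YJM 789 seeded 1000 cells per well; test concentration not given here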
[3] = S. pombe growth modifiers, basal conditions – strain 972, OD600, 24 h, no modulator, primary screen (AID 1090);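 note: basal condition with compound alone and no growth modifier present; test concentration not given here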; conditions: S. pombe 972 growth, higher = more signal, called active from +8 up or from −8 down
[4] = budding yeast growth modifiers under rapamycin – strain BY4716, OD600, 96 h, primary screen (AID 1091); note: test concentration not given here; conditions: S. cerevisiae BY4716 + rapamycin, higher = more signal, called active from +8 up or from −8 down
[5] = target: Torsin-1A-interacting protein 2 (Homo sapiens) (UniProt Q8NFQ8); experiment: small molecules binding lysate-expressed LULL1 – cell lysate, human LULL1 lysate, 635/667 nm fluorescence, primary screen (AID 1092); conditions: small-molecule microarray, hLULL1 lysate binding, 635 nm fluorescence; higher = more signal;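 note: probe is lysate of COS7 cells overexpressing human LULL1; score merges per-feature 667 nm fluorescence with signal-to-noise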
[6] = optical density change of DRC41 E. coli – strain DRC41, OD650, 24 h, E. coli filamentation project, primary screen (AID 1093);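 note: MC1000 strain lacking acrAB efflux and sulA so SOS filamentation is blocked; test concentration not given here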; conditions: E. coli DRC41 growth, higher = more signal, called active from +8 up or from −8 down
[7] = probe aLefty2 binding to arrayed compounds – biochemical, biotinylated probe, 635/667 nm fluorescence, primary screen (AID 1094); conditions: small-molecule microarray, higher = more signal;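 note: score merges spot fluorescence near 667 nm with spot signal-to-noise ratio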
[8] = tested on: Noggin (protein binding on small-molecule microarray); experiment: small molecules binding Noggin protein – biochemical, 635/667 nm fluorescence, primary screen (AID 1095); conditions: 635 nm fluorescence, higher = more signal;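 note: score merges 667 nm feature fluorescence with signal to noise over triplicate slides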
[9] = target: Neurogenic locus notch homolog protein 3 (Homo sapiens) (UniProt Q9UM47); experiment: small molecules binding NOTCH3 protein – biochemical, 635/667 nm fluorescence, primary screen (AID 1096); conditions: small-molecule microarray, 635 nm fluorescence, higher = more signal
[10] = probe aEGFR binding to arrayed compounds – biochemical, biotinylated probe, 635/667 nm fluorescence, primary screen (AID 1097); conditions: small-molecule microarray, higher = more signal;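 note: probe is a biotinylated anti-EGFR antibody binding compounds printed on slides; score combines fluorescence near 667 nm and signal to noise of each spot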
[11] = tested on: Plasmodium falciparum Sir2 (PF13_0152, Sir2A); experiment: Plasmodium falciparum Sir2A binding compounds – biochemical, small-molecule microarray, 635 nm fluorescence, primary screen (AID 1098); conditions: fluorescence 635 nm, higher = more signal;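 note: score merges spot fluorescence intensity with its signal-to-noise ratio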
[12] = probe aDKK1 binding to arrayed compounds – biochemical, biotinylated probe, 635/667 nm fluorescence, primary screen (AID 1099); conditions: small-molecule microarray, higher = more signal;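 note: score merges 667nm spot fluorescence with signal to noise across triplicate slides; reference of the scale not given here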
[13] = probe aCHRDL2 binding to arrayed compounds – biochemical, biotinylated probe, 635/667 nm fluorescence, primary screen (AID 1100); conditions: small-molecule microarray, higher = more signal
[14] = change in splice reporter luminescence, either direction, cell-based, HEK293, spliceosome inhibition project, primary screen (AID 1101); conditions: HEK293 splicing luciferase reporter, 24 h, higher = more signal, called active from +8 up or from −8 down;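 note: HEK293 cells carrying a splicing-competent luciferase reporter gene; test concentration not given here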
[15] = target: Fibroblast growth factor 10 (Homo sapiens) (UniProt O15520); experiment: compounds binding fibroblast growth factor 10 – biochemical, small-molecule microarray, 635 nm fluorescence, primary screen (AID 1102); conditions: FGF10 binding, fluorescence 635 nm, higher = more signal
[16] = tested on: glycogen synthase kinase-3 (GSK3A per assay name; protocol says GSK3B); experiment: compounds binding glycogen synthase kinase-3 – biochemical, small-molecule microarray, 635 nm fluorescence, GSK3A, primary screen (AID 1103); conditions: fluorescence 635 nm, higher = more signal; note: the record names both GSK3A and GSK3B
[17] = target: Epidermal growth factor receptor (Homo sapiens) (UniProt P00533); experiment: compounds binding epidermal growth factor receptor – biochemical, small-molecule microarray, 635 nm fluorescence, primary screen (AID 1104); conditions: EGFR binding, higher = more signal;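 note: score merges 667 nm emission intensity with spot signal to noise over triplicate slides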
[18] = target: Follistatin-related protein 3 (Homo sapiens) (UniProt O95633); experiment: compounds binding follistatin-related protein 3 – biochemical, small-molecule microarray, 635 nm fluorescence, primary screen (AID 1105); conditions: FSTL3 binding, higher = more signal;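 note: score merges emission near 667 nm and signal to noise per printed spot across three slides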
[19] = target: Dickkopf-related protein 1 (Homo sapiens) (UniProt O94907); experiment: small molecules binding DKK1 protein – biochemical, small-molecule microarray, 635 nm fluorescence scan, primary screen (AID 1106); conditions: higher = more signal;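 note: score merges emission near 667 nm with signal to noise over three replicate slides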
[20] = tested on: Inhibin beta A chain (activin A); experiment: small molecules binding activin A – biochemical, small-molecule microarray, 635 nm fluorescence scan, primary screen (AID 1107); conditions: INHBA, higher = more signal;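 note: mouse activin A protein probed at 4.33 µg/mL on printed slides; score merges bound-protein fluorescence near 667 nm with spot signal-to-noise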

Chain of Epidermal growth factor receptor (Homo sapiens) (P00533 whole entry, looked up): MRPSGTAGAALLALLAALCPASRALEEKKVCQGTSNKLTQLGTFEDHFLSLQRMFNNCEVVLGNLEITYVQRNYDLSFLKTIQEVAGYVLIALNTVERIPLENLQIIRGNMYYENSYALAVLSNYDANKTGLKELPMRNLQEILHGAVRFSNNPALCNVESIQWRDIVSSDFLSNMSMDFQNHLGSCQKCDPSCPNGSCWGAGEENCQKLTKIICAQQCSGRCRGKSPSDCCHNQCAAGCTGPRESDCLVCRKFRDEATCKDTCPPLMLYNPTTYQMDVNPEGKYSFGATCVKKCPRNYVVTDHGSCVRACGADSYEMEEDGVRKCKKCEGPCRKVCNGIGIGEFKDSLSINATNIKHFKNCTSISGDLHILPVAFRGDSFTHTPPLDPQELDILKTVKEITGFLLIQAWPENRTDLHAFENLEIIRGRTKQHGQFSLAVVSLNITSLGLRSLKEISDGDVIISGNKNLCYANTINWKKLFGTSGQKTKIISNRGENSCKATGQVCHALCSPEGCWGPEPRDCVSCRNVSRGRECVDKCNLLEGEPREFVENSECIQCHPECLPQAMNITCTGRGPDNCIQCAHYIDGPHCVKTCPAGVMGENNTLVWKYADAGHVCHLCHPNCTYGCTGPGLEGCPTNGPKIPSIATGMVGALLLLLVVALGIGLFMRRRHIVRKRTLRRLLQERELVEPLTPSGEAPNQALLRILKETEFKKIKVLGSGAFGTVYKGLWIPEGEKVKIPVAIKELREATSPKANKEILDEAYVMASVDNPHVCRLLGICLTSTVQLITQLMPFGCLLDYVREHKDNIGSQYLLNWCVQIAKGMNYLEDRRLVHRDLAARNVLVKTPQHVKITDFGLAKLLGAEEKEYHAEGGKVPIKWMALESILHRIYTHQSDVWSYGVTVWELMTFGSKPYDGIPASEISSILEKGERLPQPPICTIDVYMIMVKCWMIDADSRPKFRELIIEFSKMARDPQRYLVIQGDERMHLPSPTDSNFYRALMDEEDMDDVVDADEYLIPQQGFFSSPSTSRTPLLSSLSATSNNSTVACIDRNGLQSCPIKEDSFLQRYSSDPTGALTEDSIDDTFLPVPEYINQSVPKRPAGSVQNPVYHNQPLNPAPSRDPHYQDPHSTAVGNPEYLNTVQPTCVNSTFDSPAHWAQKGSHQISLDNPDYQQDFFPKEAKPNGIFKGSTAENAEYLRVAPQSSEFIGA
Chain of Follistatin-related protein 3 (Homo sapiens) (O95633 whole entry, looked up): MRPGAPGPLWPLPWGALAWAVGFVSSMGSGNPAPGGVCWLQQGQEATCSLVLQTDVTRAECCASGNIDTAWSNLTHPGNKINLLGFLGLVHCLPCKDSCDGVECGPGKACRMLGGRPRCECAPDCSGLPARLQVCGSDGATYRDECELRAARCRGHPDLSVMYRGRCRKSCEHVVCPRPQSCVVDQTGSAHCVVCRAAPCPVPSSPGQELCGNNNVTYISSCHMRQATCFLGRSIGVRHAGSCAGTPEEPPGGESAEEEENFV
Chain of Dickkopf-related protein 1 (Homo sapiens) (O94907 whole entry, looked up): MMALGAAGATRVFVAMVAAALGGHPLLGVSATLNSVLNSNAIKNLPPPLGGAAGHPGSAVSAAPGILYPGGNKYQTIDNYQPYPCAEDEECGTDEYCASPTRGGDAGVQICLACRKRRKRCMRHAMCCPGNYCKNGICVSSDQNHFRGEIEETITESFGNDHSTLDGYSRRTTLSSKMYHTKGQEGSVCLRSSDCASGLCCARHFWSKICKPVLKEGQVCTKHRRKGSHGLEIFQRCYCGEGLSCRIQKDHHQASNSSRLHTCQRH
Chain of Fibroblast growth factor 10 (Homo sapiens) (O15520 whole entry, looked up): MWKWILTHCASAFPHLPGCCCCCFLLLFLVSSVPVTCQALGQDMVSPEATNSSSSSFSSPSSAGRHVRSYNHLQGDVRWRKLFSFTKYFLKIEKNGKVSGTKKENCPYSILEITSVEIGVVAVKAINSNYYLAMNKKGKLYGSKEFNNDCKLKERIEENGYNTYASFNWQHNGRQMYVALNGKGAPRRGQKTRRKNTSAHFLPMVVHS
Chain of Neurogenic locus notch homolog protein 3 (Homo sapiens) (Q9UM47 whole entry, looked up): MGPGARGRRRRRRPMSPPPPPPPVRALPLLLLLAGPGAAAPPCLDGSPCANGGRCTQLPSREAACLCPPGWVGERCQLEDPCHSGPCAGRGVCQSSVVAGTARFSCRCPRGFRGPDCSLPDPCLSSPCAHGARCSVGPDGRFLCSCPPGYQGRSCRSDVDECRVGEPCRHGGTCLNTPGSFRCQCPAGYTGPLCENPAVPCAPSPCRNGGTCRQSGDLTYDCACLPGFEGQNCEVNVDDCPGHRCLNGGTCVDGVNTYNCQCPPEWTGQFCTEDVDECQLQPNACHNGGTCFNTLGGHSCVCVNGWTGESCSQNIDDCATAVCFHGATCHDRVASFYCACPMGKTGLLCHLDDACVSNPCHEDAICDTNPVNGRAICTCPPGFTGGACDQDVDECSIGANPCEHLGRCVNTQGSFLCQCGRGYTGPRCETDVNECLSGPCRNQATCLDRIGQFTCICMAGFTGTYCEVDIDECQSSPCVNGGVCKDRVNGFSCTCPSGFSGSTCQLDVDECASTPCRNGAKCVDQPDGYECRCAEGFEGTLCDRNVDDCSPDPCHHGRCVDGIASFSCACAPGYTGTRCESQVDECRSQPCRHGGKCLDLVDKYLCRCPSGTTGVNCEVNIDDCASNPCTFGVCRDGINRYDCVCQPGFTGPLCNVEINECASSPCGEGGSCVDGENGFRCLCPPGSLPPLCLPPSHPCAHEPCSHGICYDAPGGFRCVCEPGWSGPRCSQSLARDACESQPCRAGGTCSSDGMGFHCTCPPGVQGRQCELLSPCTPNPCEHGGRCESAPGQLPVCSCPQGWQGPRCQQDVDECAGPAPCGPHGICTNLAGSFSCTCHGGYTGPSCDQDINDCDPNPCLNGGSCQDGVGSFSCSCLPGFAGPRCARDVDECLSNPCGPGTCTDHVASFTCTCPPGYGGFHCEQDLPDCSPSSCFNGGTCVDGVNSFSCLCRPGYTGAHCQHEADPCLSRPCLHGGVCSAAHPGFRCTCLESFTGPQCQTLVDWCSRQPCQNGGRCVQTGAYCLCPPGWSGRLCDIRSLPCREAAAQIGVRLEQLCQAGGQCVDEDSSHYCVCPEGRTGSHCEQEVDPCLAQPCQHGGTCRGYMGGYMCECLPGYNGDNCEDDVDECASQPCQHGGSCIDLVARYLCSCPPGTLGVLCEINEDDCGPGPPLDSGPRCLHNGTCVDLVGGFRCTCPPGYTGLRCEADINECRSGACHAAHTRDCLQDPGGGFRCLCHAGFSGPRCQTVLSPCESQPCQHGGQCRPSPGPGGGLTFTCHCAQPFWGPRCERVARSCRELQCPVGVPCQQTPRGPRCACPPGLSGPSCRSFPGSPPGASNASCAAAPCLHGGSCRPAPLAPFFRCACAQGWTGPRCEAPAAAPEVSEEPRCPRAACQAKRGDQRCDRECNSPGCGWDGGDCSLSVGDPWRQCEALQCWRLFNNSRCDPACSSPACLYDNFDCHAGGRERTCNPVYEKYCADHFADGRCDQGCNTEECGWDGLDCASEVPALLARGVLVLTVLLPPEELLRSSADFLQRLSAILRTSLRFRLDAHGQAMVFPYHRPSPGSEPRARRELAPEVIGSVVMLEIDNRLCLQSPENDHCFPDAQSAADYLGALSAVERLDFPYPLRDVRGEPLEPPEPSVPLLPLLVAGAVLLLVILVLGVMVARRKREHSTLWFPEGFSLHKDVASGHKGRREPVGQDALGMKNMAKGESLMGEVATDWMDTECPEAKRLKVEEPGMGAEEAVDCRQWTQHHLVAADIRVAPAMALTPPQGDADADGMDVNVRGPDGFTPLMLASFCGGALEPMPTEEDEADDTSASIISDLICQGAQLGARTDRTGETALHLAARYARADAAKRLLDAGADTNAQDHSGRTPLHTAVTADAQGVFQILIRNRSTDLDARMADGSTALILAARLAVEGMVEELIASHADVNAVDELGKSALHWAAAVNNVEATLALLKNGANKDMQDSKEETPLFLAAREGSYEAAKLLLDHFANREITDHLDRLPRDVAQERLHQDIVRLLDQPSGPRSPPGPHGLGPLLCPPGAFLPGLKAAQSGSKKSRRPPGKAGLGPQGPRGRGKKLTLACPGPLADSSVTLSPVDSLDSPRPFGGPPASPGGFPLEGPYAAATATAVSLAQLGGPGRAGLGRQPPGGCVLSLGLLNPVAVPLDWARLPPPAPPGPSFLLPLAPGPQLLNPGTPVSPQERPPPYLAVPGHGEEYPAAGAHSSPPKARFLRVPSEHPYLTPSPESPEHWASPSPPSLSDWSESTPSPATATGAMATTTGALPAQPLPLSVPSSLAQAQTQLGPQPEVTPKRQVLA
Chain of Torsin-1A-interacting protein 2 (Homo sapiens) (Q8NFQ8 whole entry, looked up): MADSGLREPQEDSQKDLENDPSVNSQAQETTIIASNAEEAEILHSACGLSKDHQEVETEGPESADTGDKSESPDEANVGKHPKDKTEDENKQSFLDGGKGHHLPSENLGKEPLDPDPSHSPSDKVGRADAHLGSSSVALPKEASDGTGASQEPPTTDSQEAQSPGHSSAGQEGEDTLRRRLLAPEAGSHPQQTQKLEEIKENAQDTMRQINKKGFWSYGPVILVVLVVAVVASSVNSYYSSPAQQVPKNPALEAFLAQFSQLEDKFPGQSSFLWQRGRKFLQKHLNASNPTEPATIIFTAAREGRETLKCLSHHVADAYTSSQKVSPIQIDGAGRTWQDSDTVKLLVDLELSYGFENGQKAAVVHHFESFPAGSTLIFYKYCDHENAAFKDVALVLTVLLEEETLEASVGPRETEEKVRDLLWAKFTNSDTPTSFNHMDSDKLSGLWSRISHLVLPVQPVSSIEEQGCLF

Compound	composite z-score [1]	z-score [2]	z-score [3]	z-score [4]	composite z-score [5]	z-score [6]	composite z-score [7]	composite z-score [8]	composite z-score [9]	composite z-score [10]	composite z-score [11]	composite z-score [12]	composite z-score [13]	z-score [14]	composite z-score [15]	composite z-score [16]	composite z-score [17]	composite z-score [18]	composite z-score [19]	composite z-score [20]
Cc1ccc(S[C@]2(C(=O)NCc3ccccc3)CC(=O)N(Cc3ccccc3C(F)(F)F)[C@@H]2c2ccc(CO)cc2I)cc1	1.3	-1.53 (inactive)	-4.08 (inactive)	0.899 (inactive)	1.93	0.322 (inactive)	-0.0593	-0.86	-0.582	-0.282	1.62	0.211	0.831	-0.494 (inactive)	-0.557	-0.498	-1.3	-0.793	-0.749	1.07
COc1ccc(C(O)C2C=CC3C(=O)N(C)C(=O)C3N2Nc2ccccc2)cc1 (stereo not given)	1.29	-0.0991 (inactive)	-0.546 (inactive)	0.695 (inactive)	3.3	-0.238 (inactive)	0.156	-0.357	1.06	0.147	0.454	-0.0205	0.87	-0.52 (inactive)	0.663	0.925	0.468	0.441	0.312	0.979
COc1ccc(-c2cc3c(c(CCc4ccccc4)n2)[Si](C(C)C)(C(C)C)O[C@H]3c2ccccc2)cn1	0.469	0.646 (inactive)	-0.0525 (inactive)	1.23 (inactive)	-0.0354	-1.12 (inactive)	-0.213	0.75	0.439	-0.0749	-0.576	0.0477	-0.12	-0.879 (inactive)	0.332	-0.237	-0.0109	0.362	-0.0079	0.343
CC(=O)NCCCC[C@@H]1NC(=O)[C@H]2C[C@@H](C(=O)O)[C@@H](c3cccc(OCCO)c3)N2C1=O	1.54	0.341 (inactive)	-0.198 (inactive)	-0.453 (inactive)	2.49	-0.147 (inactive)	0.122	1.58	1.11	0.189	1.69	0.904	0.237	0.345 (inactive)	1.25	1.33	0.556	1.32	0.639	0.316
C[C@]12C(=O)N(CCO)[C@@H]3C(=O)N(c4ccc(Cl)cc4)CC=CC31O[C@@H]1/C=C\CCCOC(=O)C12 (stereo not given in full)	-0.0919	-0.174 (inactive)	-0.13 (inactive)	0.169 (inactive)	-0.236	0.125 (inactive)	0.034	-0.464	0.0111	-0.216	-0.617	-0.128	0.776	0.178 (inactive)	-1.04	-1.31	-1.51	-1.03	-1.53	0.847
COC(=O)C1(CC(C)C)C=C2C(=C(C)C(=O)C2C)CN1 (stereo not given)	-0.999	-0.355 (inactive)	0.543 (inactive)	0.202 (inactive)	2.1	-0.698 (inactive)	0.374	-0.054	0.379	0.449	-0.211	1.34	1.14	1.68 (inactive)	0.069	-0.279	-0.155	0.641	-0.15	1.43
CCOC(=O)C1=CCC(c2ccncc2)N(S(=O)(=O)c2ccc(C)cc2)C1 (stereo not given)	1.36	-2.24 (inactive)	-2.69 (inactive)	8.79 (active)	3.84	0.336 (inactive)	-0.0585	0.361	1.09	0.0642	1.03	0.205	0.198	-1.3 (inactive)	1.34	1.29	0.432	1.05	0.332	0.856
CCCCCCCCCCC(O)C1C=CC2C(=O)N(C)C(=O)C2N1Nc1ccccc1 (stereo not given)	-1.19	0.875 (inactive)	-1.53 (inactive)	0.882 (inactive)	0.8	-1.87 (inactive)	-0.405	-0.387	-1.4	-0.247	-1.02	-0.0132	0.937	0.953 (inactive)	-1.09	-1.09	-1.33	-1.54	-1.22	1.17
C=CCNC(=O)[C@@H]1[C@H]2C(=O)O[C@H](c3ccccc3)[C@H](c3ccccc3)N2[C@H](c2ccc(OCCO)cc2)[C@@]12C(=O)Nc1ccc(C#CC3=CCCCC3)cc12	1.54	1.78 (inactive)	1.18 (inactive)	3.36 (inactive)	2.94	-0.639 (inactive)	-0.168	0.918	1.14	0.0526	1.11	-0.297	-0.299	-0.384 (inactive)	1.17	1.21	0.39	0.882	0.586	-0.621
COC(=O)C[C@H]1O[C@]2(C(=O)N(C)c3ccccc32)[C@@H](C)[C@@H]1[Si](C)(C)c1ccccc1	1.17	-4.03 (inactive)	-5.37 (inactive)	-2.45 (inactive)	0.687	0.23 (inactive)	0.0718	1.23	1.08	-0.0675	-0.0153	-0.0571	-0.261	-1.25 (inactive)	0.988	0.96	0.753	0.837	1.11	-0.399
O=C1c2ccccc2[C@](Cc2ccccc2I)(C(=O)NCCN2CCOCC2)[C@H](c2ccc(CO)cc2)N1Cc1ccccc1C(F)(F)F	1.56	-1.06 (inactive)	-1.06 (inactive)	-0.132 (inactive)	2.95	-1.82 (inactive)	-0.0376	0.307	1.01	-0.109	0.655	-0.0516	0.358	-0.0322 (inactive)	0.275	0.484	-0.288	0.276	-0.419	0.734
C=CC[C@H](O)c1ccc(O)c(F)c1	-0.255	-0.63 (inactive)	-0.722 (inactive)	-1.56 (inactive)	-1.36	-0.53 (inactive)	-0.103	-0.529	-0.579	-0.115	0.399	-0.727	0.328	-0.339 (inactive)	-0.809	-1.13	-1.23	-0.418	-1.97	-2.89
CC(C)C(=C=CC[C@H](O)c1cccc(OCCO)c1)C[C@H](O)c1ccccn1	1.21	0.262 (inactive)	0.317 (inactive)	-0.647 (inactive)	1.55	0.879 (inactive)	-0.143	0.731	0.403	-0.157	0.406	-0.326	-0.253	-0.779 (inactive)	0.722	0.476	-0.387	0.339	-0.15	0.409
COC(=O)[C@@]1(Cc2ccc(F)cc2)[C@H]2c3cc(C(=O)N4CCCC4)n(Cc4ccc(C(F)(F)F)nc4)c3C[C@H]2CN1C(=O)c1ccccc1	0.428	-0.368 (inactive)	1.17 (inactive)	3.82 (inactive)	2.29	-0.293 (inactive)	0.67	0.373	1.03	0.188	0.513	0.16	1.33	-0.375 (inactive)	0.472	1.3	0.643	1.19	-0.417	0.843
COC(=O)C(CC#Cc1ccc2c(c1)[C@]1(C(=O)N2)[C@H](C(=O)N2CCCCCCC2)[C@H]2C(=O)O[C@H](c3ccccc3)[C@H](c3ccccc3)N2[C@@H]1c1ccc(OCCO)cc1)C(=O)OC	1.52	-0.0902 (inactive)	0.563 (inactive)	1.28 (inactive)	5.35	0.149 (inactive)	1.79	2.35	1.01	1.38	2.26	2.85	1.58	0.741 (inactive)	1.63	1.5	1.94	1.71	2.55	1.73
COc1ccc([Si](C)(C)[C@@H]2[C@@H](CC(=O)N3CCC[C@H]3CO)O[C@]3(C(=O)N(Cc4cccc(N5C(=O)c6cccc7cccc5c67)c4)c4ccccc43)[C@H]2C)cc1	1.34	-0.702 (inactive)	-0.487 (inactive)	-0.158 (inactive)	1.48	1.55 (inactive)	-0.0757	0.641	0.368	-0.115	1.22	-0.164	0.0325	-0.134 (inactive)	0.415	0.0816	0.192	0.402	0.655	0.608
C=C(CCCC)/C(=C/C[C@@H](OC(C)=O)c1ccc(OCCO)cc1)c1cc(C(=O)OC)ccc1OC	1.55	-0.201 (inactive)	-0.52 (inactive)	-0.645 (inactive)	2.27	0.0811 (inactive)	0.0677	0.0148	0.467	-0.0828	1.14	0.0822	0.411	0.374 (inactive)	0.151	0.244	-0.597	-0.137	-0.348	0.763
Cc1cccc([C@H]2C[C@H]3C(Br)=C[C@@]2(CO)C(=O)[C@]32CO2)c1	0.378	-1.54 (inactive)	-2.89 (inactive)	-0.75 (inactive)	2.39	-0.316 (inactive)	-0.114	0.783	0.353	-0.219	0.259	0.0578	0.382	-0.34 (inactive)	1.01	0.0353	-0.0766	0.159	-0.166	0.55
COC(=O)[C@]1(Cc2ccccc2CN=[N+]=[N-])N=C(c2ccc(OCCCO)cc2)O[C@@H]1c1ccccc1N=[N+]=[N-]	0.907	-0.267 (inactive)	-1.58 (inactive)	36.1 (active)	1.22	1.08 (inactive)	0.0269	0.398	-0.122	-0.297	0.973	-0.507	0.172	-0.346 (inactive)	0.267	0.135	-0.296	-0.332	-0.268	1.08
